Experimental data reported in PubChem BioAssay AID1903 (Southern Research Specialized Biocontainment Screening …, 2009).
Among all 310,000 compounds or so, about 1,200 (0.39%) were called active. No rule for the calls is given here. Only a sample is shown. Potency and affinity values are given separately.

The molecules below were run against Large T antigen (Simian virus 40) (UniProt P03070) (assay: SV40 large T antigen inhibitors, biochemical (AID 1903)). Settings: SV40 large T antigen ATPase/helicase inhibition assay; at 20 µM; stronger effect = higher value.
Chain of Large T antigen (Simian virus 40) (P03070 whole entry, looked up): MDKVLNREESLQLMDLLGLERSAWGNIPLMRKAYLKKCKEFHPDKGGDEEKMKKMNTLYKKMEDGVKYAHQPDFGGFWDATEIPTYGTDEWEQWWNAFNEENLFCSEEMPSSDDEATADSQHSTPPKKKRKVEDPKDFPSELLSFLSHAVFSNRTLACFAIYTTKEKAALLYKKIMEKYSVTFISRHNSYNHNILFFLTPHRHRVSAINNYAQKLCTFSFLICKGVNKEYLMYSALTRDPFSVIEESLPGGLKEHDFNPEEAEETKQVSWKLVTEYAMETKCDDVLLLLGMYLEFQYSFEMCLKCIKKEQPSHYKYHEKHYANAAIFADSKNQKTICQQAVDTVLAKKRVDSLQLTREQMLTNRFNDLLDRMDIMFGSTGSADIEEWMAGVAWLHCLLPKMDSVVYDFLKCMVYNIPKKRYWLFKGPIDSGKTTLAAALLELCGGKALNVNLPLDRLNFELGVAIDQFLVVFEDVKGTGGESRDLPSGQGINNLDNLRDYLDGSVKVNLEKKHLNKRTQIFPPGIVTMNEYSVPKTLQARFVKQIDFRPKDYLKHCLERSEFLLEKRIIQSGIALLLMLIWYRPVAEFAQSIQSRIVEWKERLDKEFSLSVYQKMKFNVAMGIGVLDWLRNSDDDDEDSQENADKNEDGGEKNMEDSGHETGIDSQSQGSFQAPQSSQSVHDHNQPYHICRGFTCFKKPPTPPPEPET

inhibition, inactive:
COc1ccccc1OC(C)C(=O)Nc1nc(-c2ccc(S(=O)(=O)N3CCOCC3)cc2)cs1 (stereo unspecified) -2.76%
O=C(O)CCC(=O)NNC(=O)c1ccc([N+](=O)[O-])cc1 24.3%
CN1CCN(c2ccccc2NC(=O)c2ccc(N3CCCCC3)c([N+](=O)[O-])c2)CC1 1.97%
COc1cc(C(=O)NCc2nnc(SCC(=O)NC3CCCCC3)o2)cc(OC)c1OC 9.82%
CNC(=S)N(CCCO)Cc1cc2cc3c(cc2[nH]c1=O)OCO3 4.07%
N#Cc1cc2c(nc1SCC(=O)Nc1sc3c(c1C#N)CCC3)CCCCCC2 -1.85%
Cc1nc(NC(=O)CCl)sc1C(=O)N(C)C 22.7%
C#CCOCCOCCOCCNc1nc(N2CCOCC2)nc(N2CCN(C(=O)CCCCCCCCCCNC(=O)[C@H]([C@@H](C)CC)n3cc(CCCCN=C(N)N)nn3)CC2)n1 5.58%
C#CCOCCOCCOCCNc1nc(N2CCN(C(=O)CCCCCCCCCCNC(=O)[C@H]([C@@H](C)CC)n3cc(CCCCN=C(N)N)nn3)CC2)nc(N2CCN(C(=O)CCCCCCCCCCNC(=O)[C@@H]([C@H](C)O)n3cc(C)nn3)CC2)n1 7.94%
CCOC(=O)c1cc(-c2ccc(OC)cc2)n(CCC(=O)NCCN2CCC(C)CC2)c1C 5.63%
CCN(CC)C(=O)Cn1cnc2ccccc2c1=O 5.63%
CCCN1C(=O)/C(=C/c2ccc(C)o2)NC1=S 33.1%
Cc1ccc(/C=C2/C(=O)N(c3ccccc3)C(=S)N2C)o1 6.66%
Cc1ccc(/C=C2\C(=O)Nc3ccccc32)o1 11.2%
Cc1ccc(/C=C2/NC(=O)N(c3ccccc3)C2=O)o1 22.8%
COc1ccc(N2C(=O)C3CC(C)=C(C)CC3C2=O)c(OC)c1 (stereo unspecified) 11.1%
CCOc1ccc(N2C(=O)/C(=C/c3ccc(C)o3)N(C)C2=S)cc1 15.8%
O=C1/C(=C\c2ccco2)NC(=S)N1c1ccccc1 35.2%
COc1ccc(N2C(=O)/C(=C/c3cccs3)NC2=S)cc1 14.1%
COc1cc(O)c(C(CC(=O)N2CCCC(C)C2)c2ccc3c(c2)OCO3)c(OC)c1 (stereo unspecified) 6.43%
Cn1cccc1C(=O)NNC(=O)c1ccccc1Br 8.13%
CC1(C)CC(=O)/C(=C(\O)Cc2ccccc2)C(=NCCCCCC(=O)O)C1 4.38%
CCCCNCc1cccn1-c1ccccc1 24.7%
COc1c(C)cccc1C(=O)Nc1ccc(OCC(=O)N2CCOCC2)cc1C 14.7%
COCC(=O)N/N=C\c1ccccc1OC/C=C/c1ccccc1 4.69%
COc1ccc(N=Cc2[nH]c3ccccc3c2O)cc1 13.7%
C=CCOc1ccc(C=Nc2ccc(OC)cc2)c(O)c1 28.3%
Cc1csc(NC(=O)CSc2nnc(-c3ccccc3)o2)n1 -6.99%
Cn1c(SCC(=O)N/N=C/c2ccncc2)nc2ccccc21 2.44%
CCn1c(SCC(=O)N/N=C/c2ccc(OC)c(OC)c2)nc2ccccc21 6.02%
O=C(N/N=C/c1ccc(O)cc1)c1cc(-c2ccccc2)nc2ccccc12 14.6%
COc1cc(/C=N/NC(=O)CSc2nc3ccccc3n2C)cc(OC)c1OC -1.56%
COc1cc(/C=N/NC(=O)c2cc(-c3ccccc3)nc3ccccc23)ccc1O 25.1%
CCn1c(SCC(=O)N/N=C/c2cc(OC)c(O)c(OC)c2)nc2ccccc21 -7.37%
Cc1cc(SCC(=O)N/N=C/c2ccc(C(=O)O)cc2)nc2ccccc12 6.65%
Cc1cc(SCC(=O)N/N=C/c2ccc(O)cc2O)nc2ccccc12 7.95%
C#CCOCCOCCOCCNc1nc(N2CCN(C(=O)CCCCCCCCCCNC(=O)[C@@H](CCC(=O)O)n3cc(CCCCCN)nn3)CC2)nc(N2CCN(C(=O)CCCCCCCCCCNC(=O)[C@H](CO)n3cc(CCCCCN)nn3)CC2)n1 31.5%
CCOC(=O)C1=C(C)N(C)C(=S)N(C)C1c1ccc(OC)cc1 (stereo unspecified) -2.82%
CCOc1cc2sc(N3CCC(C(=O)NCCCN4CCCC4=O)CC3)nc2cc1Br 12.1%
Cc1ccc(C(=O)NCCc2n[nH]c(=S)n2C)cc1 10.6%
CCC(=O)N1c2ccccc2[C@@H](N(C(C)=O)c2ccccc2)C[C@H]1C 4.31%
O=C(c1ccccc1)N1CCN(C2CC3CCC2C3)CC1 (stereo unspecified) 6.45%
O=C1/C(=C/c2ccc(F)cc2)SC(=S)N1CC(=O)N1CCCCC1c1cccnc1 (stereo unspecified) 18.2%
CCOC(=O)c1c(C)n(C)c2c(C)cc(O)c(OC(C)=O)c12 1.3%
COC(=O)c1ccc(N)c(CS(=O)(=O)c2ccc(Cl)cc2)c1 -0.68%
OCC1(Cc2ccccc2)CCCN(Cc2ccc3c(c2)OCCO3)C1 (stereo unspecified) 10.8%
CC(C)n1cnc2cc(NCc3nc4ccccc4n3C)ccc21 20.2%
O=C(CSc1nc2ccccc2o1)N/N=C/c1ccccc1 12.4%
O=C(Cc1nnc(NC(=O)c2ccccc2)s1)N/N=C/c1ccc(O)cc1 17.1%
O=C(CSc1nc2ccccc2o1)N/N=C/c1ccc(C(=O)O)cc1 16.5%
Cc1ccc(C(=O)Nc2nnc(CC(=O)N/N=C/c3ccc(O)c(O)c3)s2)cc1 19.4%
CCN(CC(=O)Nc1c(F)cccc1F)C(=O)/C=C/c1ccc(Br)s1 18.8%
Cc1ccc(-c2cn3c(n2)SCC3)cc1 23.1%
Oc1ccc(-c2cn3c(n2)SCC3)cc1 28.9%
Cc1ccc(C)c(S(=O)(=O)N2CCCCC2CCNC(=O)C(=O)NCc2cccnc2)c1 (stereo unspecified) 11.7%
CN(C)CCn1c(COc2ccccc2)nc2ccccc21 27.6%
COc1ccc(N2CCN(C(=S)NCc3ccc(C)cc3)CC2)cc1 5.85%
CCCCCC(=O)NC(NC(=S)Nc1ccc(S(N)(=O)=O)cc1)C(Cl)(Cl)Cl (stereo unspecified) 7.24%
O=C(Nc1cccc(N2CCCC2)c1)c1cccs1 7.12%
O=C(Nc1cccc(-n2cnnn2)c1)c1cccs1 6.94%
CN1CCCN(C(=O)CSc2ccccc2)CC1 27.3%
Cc1ccc(/C=C/C(=O)NCc2ccco2)o1 16.3%
O=C1C(=Cc2cccn2-c2ccc(O)cc2)C(=O)c2ccccc21 3.5%
O=C1NC(=S)N/C1=C/c1cccn1-c1ccc([N+](=O)[O-])cc1 5.15%
COc1ccc(N(CC(=O)Nc2ccc(C)cc2C)S(=O)(=O)c2c(C)n[nH]c2C)cc1 17.7%
O=C(COC(=O)c1n[nH]c2ccccc12)Nc1cccc(S(=O)(=O)N2CCOCC2)c1 7.02%
CCOc1ccc(S(=O)(=O)Nc2ccc(O)c(Sc3ncn[nH]3)c2)cc1 6.38%
CCOc1ccc(NS(=O)(=O)c2ccc3[nH]c(=O)oc3c2)cc1 1.63%
O=C(c1ccc(S(=O)(=O)Nc2ccc(F)cc2)cc1)N1CCN(c2ccccn2)CC1 10.4%
COc1cc(/C=C2\C(=O)NN(c3ccc(C)cc3)C2=O)cc([N+](=O)[O-])c1O 36.6%
COc1cc(/C=C2/C(=O)NN(c3cccc(C)c3)C2=O)cc([N+](=O)[O-])c1O 12.9%
COc1cc(/C=C2\C(=O)N(c3ccc(S(N)(=O)=O)cc3)N=C2C)ccc1OC(=O)c1ccco1 32.1%
COc1cc(/C=C2/C(=O)NN(c3ccc(Cl)cc3)C2=O)cc(Br)c1O 32.1%
COC(=O)c1ccc(N2NC(=O)/C(=C/c3ccc(OC)c(OC)c3)C2=O)cc1 23.8%
COc1cc(/C=C2/SC(=O)NC2=O)ccc1OC(=O)c1ccco1 15.8%
O=C(c1cccc2nc3ccccc3nc12)N1CCOCC1 13.7%
Cc1ccccc1N1C(=O)c2cccc([N+](=O)[O-])c2C1=O 18.8%
Cc1cccn2c(CNCCSc3nccn3C)c(C(=O)N3CCCCC3)nc12 14.5%
O=C(Nc1nncs1)Oc1ccccc1 14.9%
CCCCc1nc(SCC(=O)N2CCCC2)c2c(=O)n(C)c(=O)n(C)c2n1 8.36%
O=C(Nc1ccc(F)cc1)c1ccc(NC(=O)C2CCCO2)cc1 (stereo unspecified) 1.01%
O=C(Nc1nccs1)C1CC=CCC1 (stereo unspecified) 2.9%
O=C(Nc1cccc(O)c1)c1ccc(NC(=O)C2CCCO2)cc1 (stereo unspecified) 12.5%
O=C(Nc1ccc(F)cc1)C1CCCO1 (stereo unspecified) 22.1%
O=C(Nc1ccc(Oc2ccc(NC(=O)C3CCCO3)cc2)cc1)C1CCCO1 (stereo unspecified) 5.21%
O=C(NNC(=O)C1CC=CCC1)c1ccccc1O (stereo unspecified) -2.59%
COc1ccc(OC)c(CC(=O)NC(c2ccccc2)c2ccccc2)c1 5.47%
O=C(N=Nc1c(O)[nH]c2ccccc12)c1cc(-c2ccc(F)cc2)n[nH]1 7.92%
O=C(c1ccncc1)N1CCN(C(=O)c2ccco2)CC1 6.56%
O=S(Cc1cc(Oc2ccccc2)nc(-c2ccccc2)n1)c1ccccc1 (stereo unspecified) 16.4%
CN1CCN(c2ccc(CNC(=O)c3ccco3)cc2)CC1 9.25%
